Assay [1] can be described thus: NCI Yeast Anticancer Drug Screen. Data for the mec2-1 strain (AID 157). The following applies: S. cerevisiae mec2-1 strain, hits give high values. The method, boiled down: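 Growth inhibition is read against vehicle-treated controls after compound exposure of the mec2-1 yeast strain, which is defective in DNA damage repair or cell cycle control.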
Assay [2] can be described thus: NCI Yeast Anticancer Drug Screen. Data for the sgs1 mgt1 strain (AID 161).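 Note: 0% = growth of cultures given vehicle only.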 The settings on record: S. cerevisiae sgs1 mgt1 strain, hits give high values. The method, boiled down: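 Percent growth inhibition was derived by comparing compound-exposed mutant yeast with vehicle-exposed cultures. The strain carries alterations in DNA damage repair.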
Assay [3] in a line: NCI Yeast Anticancer Drug Screen. Data for the cln2 rad14 strain (AID 165).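 Note: 0% = growth equal to vehicle treated cultures.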 The settings on record: S. cerevisiae cln2 rad14 strain, hits give high values. The method, boiled down: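 Growth inhibition, relative to vehicle-treated controls, is the read-out. The test organism is a yeast strain with defined genetic alterations, cln2 rad14.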
Assay [4] is described as follows: NCI Yeast Anticancer Drug Screen. Data for the bub3 strain (AID 167). The settings on record: S. cerevisiae bub3 mutant strain, hits give high values. The method, boiled down:
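Part of a panel of yeast mutants defective in DNA damage repair or cell cycle regulation. Each strain is grown with compound, and inhibition is calculated relative to solvent-treated cultures.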

Assay [5] is described as follows: NCI Yeast Anticancer Drug Screen. Data for the mlh1 rad18 strain (AID 175). The settings on record: S. cerevisiae mlh1 rad18 strain growth inhibition, hits give high values. The method, boiled down:
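Cells of a genetically altered yeast strain, deficient in DNA damage repair, were treated with compound. Their growth was then compared with that of vehicle-treated cultures to give inhibition.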

Assay [6] in a line: NCI Yeast Anticancer Drug Screen. Data for the rad50 strain (AID 155).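 Note: 0% = growth of vehicle-only cultures of the same strain.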 The following applies: S. cerevisiae rad50 strain growth inhibition, hits give high values. The method, boiled down: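 Cells are treated with compound, grown, and their growth is then scored against vehicle-only cultures of the same repair-deficient yeast strain.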
[7] abbreviates: at 5.0 µM (retest, dose inferred, filed as 0.5).
Setting [8] is: at 50.0 µM (retest, dose inferred, filed as 5.0).

“And” between values parts separate entries of the source, which are not always exact repeats. Equal entries are not always repeated. Compounds without any hit were thinned out: in the full panel of roughly 79,000, 15% have a hit. A number with no mark means an inactive call. The source made the active and inactive calls. Cut-off read from the data, not from the text of the source: active = growth inhibition above about 70%; inactive = the rest.

For the compound `BrC(c1cccc2ccccc12)c1cccc2ccccc12`, the growth inhibition is 20% in assay [1] (setting [7]); 97% (active) in assay [1] (setting [8]); 94.7% (active) in assay [1] (at 50.0 µM); 1% in assay [2] (setting [7]); 96% (active) in assay [2] (setting [8]); 94.8% (active) in assay [2] (at 50.0 µM). Moreover, the growth inhibition in assay [3] (setting [7]) is 0%; in assay [3] (setting [8]), 94% (active); in assay [3] (at 50.0 µM), 92.8% (active); in assay [4] (setting [7]), -6%; in assay [4] (setting [8]) it was 96% (active); in assay [4] (at 50.0 µM), 94.2% (active). For the same compound, the growth inhibition in assay [5] (setting [7]) is 18%; in assay [5] (setting [8]) it was 95% (active); in assay [5] (at 50.0 µM), 95% (active).
As for `COc1cccc2c1C(=O)c1c(O)c3c(c(O)c1C2=O)CC(O)(C(C)=O)CC3OC1CC(N)C(O)C(C)O1` (stereo unspecified), the growth inhibition in assay [6] (setting [7]) is 25%; in assay [6] (setting [8]), 40%; in assay [1] (setting [7]), 12%; in assay [1] (setting [8]), 21%; in assay [2] (setting [7]), 20%; in assay [2] (setting [8]), 29%. The growth inhibition in assay [3] (setting [7]) was 14%; in assay [3] (setting [8]), 9%; in assay [4] (setting [7]), 36%; in assay [4] (setting [8]) it was 40%; in assay [5] (setting [7]), 23%; in assay [5] (setting [8]) it was 28%.
Consider `CCCCCCCCOC(=O)c1cc(O)c(O)c(O)c1`, for which the growth inhibition is 49% in assay [6] (setting [7]); 64% in assay [6] (setting [8]); 89.2% (active) in assay [6] (at 50.0 µM); 59% in assay [2] (setting [7]); 98% (active) in assay [2] (setting [8]); 93% (active) in assay [2] (at 50.0 µM). Moreover, the growth inhibition is 48% in assay [3] (setting [7]); 98% (active) in assay [3] (setting [8]); 90% (active) in assay [3] (at 50.0 µM); 70% (active) in assay [4] (setting [7]); 97% (active) in assay [4] (setting [8]); 89.8% (active) in assay [4] (at 50.0 µM). The growth inhibition in assay [5] (setting [7]) was 44%; in assay [5] (setting [8]), 59%; in assay [5] (at 50.0 µM) it was 89.2% (active).
With `O=C(Nc1ccc(C(=O)O)c(O)c1)c1ccccc1`, the growth inhibition is -12% in assay [1] (setting [7]); -26% in assay [1] (setting [8]); 0.7% and -0.4% in assay [1] (at 50.0 µM); 0% in assay [2] (setting [7]); 0% in assay [2] (setting [8]); -20% and 3.05% in assay [2] (at 50.0 µM). For the same compound, the growth inhibition in assay [3] (setting [7]) is -4%; in assay [3] (setting [8]), -5%; in assay [3] (at 50.0 µM), -26.9% and 14.5%; in assay [4] (setting [7]) it was 1%; in assay [4] (setting [8]), 6%; in assay [4] (at 50.0 µM), 15.7% and 12.3%. The growth inhibition is -3% in assay [5] (setting [7]); 6% in assay [5] (setting [8]); 8.1% and -3.2% in assay [5] (at 50.0 µM).
With `CC(O)CN1CCN(CC(C)O)CC1.[I][Pt+2][I]` (stereo unspecified), the growth inhibition is -5% in assay [6] (setting [7]); 27% in assay [6] (setting [8]); 59.7% in assay [6] (at 50.0 µM); -1% in assay [2] (setting [7]); 16% in assay [2] (setting [8]); 78.9% (active) in assay [2] (at 50.0 µM). Further, the growth inhibition in assay [3] (setting [7]) is 2%; in assay [3] (setting [8]), 7%; in assay [3] (at 50.0 µM) it was 17.9%; in assay [4] (setting [7]) it was -1%; in assay [4] (setting [8]), 2%; in assay [4] (at 50.0 µM), -2%. In addition, the growth inhibition was -2% in assay [5] (setting [7]), 16% in assay [5] (setting [8]) and 92.7% (active) in assay [5] (at 50.0 µM).
In the case of `Nc1cc(F)c2c(c1)Cc1ccccc1-2`, the growth inhibition is -3% in assay [1] (setting [7]); 60% in assay [1] (setting [8]); 39.2% in assay [1] (at 50.0 µM); -6% in assay [2] (setting [7]); 84% (active) in assay [2] (setting [8]); 82.7% (active) in assay [2] (at 50.0 µM). For the same compound, the growth inhibition is 8% in assay [3] (setting [7]); 32% in assay [3] (setting [8]); 23.7% in assay [3] (at 50.0 µM); 9% in assay [4] (setting [7]); 92% (active) in assay [4] (setting [8]); 71% (active) in assay [4] (at 50.0 µM). The growth inhibition was 12% in assay [5] (setting [7]), 97% (active) in assay [5] (setting [8]) and 58.1% in assay [5] (at 50.0 µM).
Turning to `C=C1CC2(CC(c3ccccc3OC)OC(c3ccccc3OC)C2)OC1=O` (stereo unspecified), the growth inhibition in assay [1] (setting [7]) was 15%; in assay [1] (setting [8]) it was 10%; in assay [1] (at 50.0 µM), 74.7% (active); in assay [2] (setting [7]), 26%; in assay [2] (setting [8]) it was 70% (active); in assay [2] (at 50.0 µM) it was 54.2%. Moreover, the growth inhibition in assay [3] (setting [7]) was 23%; in assay [3] (setting [8]) it was 79% (active); in assay [3] (at 50.0 µM), 71.8% (active); in assay [4] (setting [7]), 21%; in assay [4] (setting [8]), 14%; in assay [4] (at 50.0 µM), 60.5%. For the same compound, the growth inhibition in assay [5] (setting [7]) was 40%; in assay [5] (setting [8]), 88% (active).
